Experimental data taken from PubChem BioAssay (NCATS).
Results filed as inconclusive are left out. Values without a mark were called inactive. Active and inactive are the calls of the source. Unless noted, calls follow the shape of the full dose curve.

test: S16 Schwann cell PMP22 intronic element beta-lactamase assay (AID 624044); details: S16 rat Schwann cells, PMP22 element beta-lactamase FRET, 24 h; series mostly up to 38.3 µM; ratio activity, negative = inhibition: at the top concentration; also: nearly all actives have a fitted effect of over 15% in size;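 as to ratio activity, negative = inhibition: 0% = DMSO and -100% = potassium clavulanate positive control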
Procedure, shortened: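 Rat S16 Schwann cells with beta-Lac driven by a PMP22 intronic element, compound-treated 24 h at 37 °C. LiveBLAzer FRET B/G read: 460 nm normalized to potassium clavulanate vs DMSO; 535 nm FRET as viability; concentration-effect curves classified.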
Potency is read from the fitted curve at half-maximal effect.

Row | Compound | ratio activity, negative = inhibition | Potency
1 | CC(C)=CCOc1ccc(/C=C/C(=O)c2ccc(OCC=C(C)C)cc2OCC(=O)O)cc1 | 2.71% | 
2 | COc1cc([C@H]2Oc3cc([C@H]4Oc5cc(O)cc(O)c5C(=O)[C@@H]4O)ccc3O[C@@H]2CO)ccc1O | 2.42% | 
3 | O=C(Nc1ncc([N+](=O)[O-])s1)c1cccs1 | 5.96% | 
4 | NC(=S)N/N=C/c1cccnc1 | 2.41% | 
5 | O=C(NCCc1c[nH]c2ccccc12)c1cccnc1 | 3.8% | 
6 | NCc1ccccc1Sc1ccccc1CO | -0.887% | 
7 | CCCCCCCCCCCCCCCC(=O)O | -22.2% | 
8 | CNCCCCOc1ccccc1Cc1ccccc1 | -28.7% | 
9 | CC[C@H](c1ccc(O)cc1)[C@@H](CC)c1ccc(O)cc1 | -0.767% [at 17.1 µM] | 
10 | CN(CCCN1c2ccccc2CCc2ccccc21)CC(=O)c1ccc(Cl)cc1 | 3.34% | 
11 | C=C[C@@]1(C)CC(=O)[C@]2(O)[C@@]3(C)[C@@H](O)CCC(C)(C)[C@@H]3[C@H](O)[C@H](OC(C)=O)[C@@]2(C)O1 |  | 0.707 µM (active)
12 | CCN(CC)CCOc1ccccc1C(=O)CCc1ccccc1 | -4.37% | 
13 | O=[N+]([O-])c1cccc(S(=O)(=O)NCCNS(=O)(=O)c2cccc([N+](=O)[O-])c2)c1 | 5.64% | 
14 | CN(Cc1ccc(C(C)(C)C)cc1)Cc1cccc2ccccc12 | -7.43% | 
15 | CCc1oc2ccccc2c1C(=O)c1cc(I)c(O)c(I)c1 | -0.354% | 
16 | O=C(CCN1CCN2CCCC2C1)N1c2ccccc2Sc2ccc(Cl)cc21 (stereo not drawn) | 0.456% | 
17 | CO[C@]12C[C@@H](COC(=O)c3cncc(Br)c3)CN(C)[C@@H]1Cc1cn(C)c3cccc2c13 | -10.5% | 
18 | C#C[C@]1(O)CC[C@H]2[C@@H]3CCC4=Cc5oncc5C[C@]4(C)[C@H]3CC[C@@]21C | -4.39% | 
19 | N/C(=N\N=C\c1ccc(Cl)cc1)N/N=C/c1ccc(Cl)cc1 | -0.281% | 
20 | Cc1ccc2c(Br)cc(Br)c(O)c2n1 |  | 17.8 µM (active)
21 | O=C(O)C1(C(=O)O)CCC1.[NH2-].[NH2-].[Pt+2] | -9.51% | 
22 | NCCNc1cccc2ccccc12 | -3.25% | 
23 | O=C(CN1CCN(Cc2ccc3c(c2)OCO3)CC1)N1c2ccccc2Sc2ccccc21 | 0.888% | 
24 | CCCCCCCCCCCCCC[N+](C)(C)Cc1ccccc1 | -13.2% | 

test: qHTS assay for small molecule agonists of the antioxidant response element (ARE) signaling pathway (AID 651741; active = well fitted activation curve with a large enough effect in the signal ratio; the % refers to the signal ratio; as to activation: % of control where 0% means no effect); details: HepG2 ARE-bla reporter, beta-lactamase FRET ratio, 16 h; series mostly up to 96 µM; activation: at the top concentration
Procedure, shortened: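 Compounds in DMSO are pinned onto HepG2 ARE-bla cells (2,000/well) that were preincubated 5 h; plates stay 16 h at 37 C, then beta-lactamase activity is detected with LiveBLAzer B/G substrate by fluorescence.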

Row | Compound | activation | Potency
25 | CCCCCCCCCCCCCCCC(=O)O | 4.37% | 
26 | CCCCCCCCOc1ccc(C(=O)c2ccccc2)c(O)c1 | 13.3% | 
27 | Oc1c(Cl)cc(Cl)c(Cl)c1Cc1c(O)c(Cl)cc(Cl)c1Cl |  | 6.86 µM (active)
28 | NCCNc1cccc2ccccc12 | 3.49% | 
